Screening data: PubChem BioAssay, National Center for Advancing Translational Sciences (NCATS)
Rows were chosen to be rich in hits. Some 7.3% of all compounds tested hit in one or more screens of this group.
FLuc inh-1: Firefly luciferase inhibition profiling of diverse chemical library using quantitative high-throughput screening; Luciferin 4-monooxygenase (Photinus pyralis), P08659; purified P. pyralis luciferase, luminescence, biochemical; AID 1347043, 2019; Potency, µM (titrated, usually from 115 µM), actives largely listed as inhibitors; 2.5% of 76,000 active; also: potency is read from the fitted curve at half-maximal effect; % is scaled to controls: 0 for no effect and ±100 for the full control effect; nearly all actives have a fitted effect of over 65% in size
Target sequence (P08659 whole entry, looked up): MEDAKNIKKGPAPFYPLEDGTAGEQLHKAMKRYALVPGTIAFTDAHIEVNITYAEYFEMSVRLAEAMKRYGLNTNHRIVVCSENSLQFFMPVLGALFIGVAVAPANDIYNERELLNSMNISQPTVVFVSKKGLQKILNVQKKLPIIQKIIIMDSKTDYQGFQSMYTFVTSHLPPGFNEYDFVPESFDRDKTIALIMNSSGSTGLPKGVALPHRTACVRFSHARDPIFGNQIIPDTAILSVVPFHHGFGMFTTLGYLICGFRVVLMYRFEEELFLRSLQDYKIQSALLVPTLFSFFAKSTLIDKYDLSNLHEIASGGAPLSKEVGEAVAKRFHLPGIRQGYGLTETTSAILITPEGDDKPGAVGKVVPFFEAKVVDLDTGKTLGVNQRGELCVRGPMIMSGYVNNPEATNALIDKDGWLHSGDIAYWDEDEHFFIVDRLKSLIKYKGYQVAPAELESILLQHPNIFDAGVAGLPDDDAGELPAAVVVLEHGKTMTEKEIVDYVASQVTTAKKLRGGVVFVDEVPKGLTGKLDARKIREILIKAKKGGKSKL
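FLuc 10nM, D-luciferin 10uM, ATP 10uM, Mg acetate 10mM, Tris acetate pH 7.5, Tween/BSA; cpd qHTS; enzyme added last; CCD luminescence.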
SNCA viab count: GF-AFC viability counterscreen for inhibitors of alpha-synuclein gene (SNCA) expression. Potency, µM (doses to about 57.1 µM), for the others: top-dose activity change, negative = cytotoxicity, hits mostly cytotoxic. HEK-293-SNCA-luc viability, GF-AFC fluorescence, 24 h. 0.12% of 150,000 active;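 also: potency is read from the fitted curve at half-maximal effect; 0% = DMSO-treated cells and -100% = medium-only wells without cells; nearly all actives have a fitted effect of over 30% in size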
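HEK-293-SNCA-luc cells (1500/well) plated 24 h, then exposed 24 h to a dilution series; GF-AFC added 30 min at 37C, fluorescence 405/540 nm; normalised to medium-only and DMSO wells, Hill fit.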
IP6K1 inhibitor: Primary qHTS assay for small molecule inhibitors of Inositol hexaphosphate kinase 1 (IP6K1); Inositol hexakisphosphate kinase 1 (Homo sapiens), Q92551; IP6K1 kinase, ADP-Glo luminescence, 2 h; stronger effect = lower value; activity change, % (series mostly up to about 58 µM); 0.81% of 140,000 active; AID 1645851, 2021; in the data active = activity change below about -25%; also: % is scaled to controls: 0 for no effect and ±100 for the full control effect
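ADP-Glo luminescence measures ADP made by human IP6K1 during a 2 h RT reaction with ATP/IP6 (mix at 1.3 mM/130 uM); top library doses 57.5 and 19.1 uM final.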
3T3 cytotox: Cytotoxic Profiling in NIH 3T3 Cell Line of Diverse Libraries Using Quantitative High-Throughput Screening; NIH 3T3 viability, CellTiter-Glo ATP luminescence, 48-72 h; 4.3% of 94,000 active; Potency, µM (series often up to 96.7 µM), for inactives: top-dose activity change, negative = cytotoxicity, most hits filed as inhibitors; also: potency is read from the fitted curve at half-maximal effect; % is scaled to controls: 0 for no effect and ±100 for the full control effect; nearly all actives have a fitted effect of over 55% in size
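Cytotoxicity is measured as loss of cellular ATP: NIH 3T3 cells (400/well) are exposed to compound for 48 or 72 hr at 37 °C, then CellTiter-Glo luminescence is imaged after 10 min at room temperature.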
SNCA expr inhib: Primary qHTS assay for inhibitors of alpha-synuclein gene (SNCA) expression | HEK-293 SNCA-luciferase knock-in, luminescence, 24 h | Potency, µM (top dose mostly 57.2 µM), for the others: at the highest dose activity change, negative = inhibition, usual class: inhibitors | 0.17% of 140,000 active | AID 1671194, 2021;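 also: potency is read from the fitted curve at half-maximal effect; plate controls were DMSO cells for no effect and cell-free wells for full effect; nearly all actives have a fitted effect of over 45% in size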
HEK293 tox: Cytotoxic Profiling in HEK 293 Cell Line of Diverse Libraries Using Quantitative High-Throughput Screening; HEK 293 viability, ATP luminescence (CellTiter-Glo), 48-72 h; Potency, µM (highest dose often 115 µM), without a hit: at the highest dose activity change, negative = cytotoxicity, hits mostly inhibitors; 6.6% of 94,000 active; AID 1345083, 2018; also: potency is read from the fitted curve at half-maximal effect; % is scaled to controls: 0 for no effect and ±100 for the full control effect; nearly all actives have a fitted effect of over 60% in size
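Cells seeded first (HEK 293, 250 cells/well), then compound added by pintool. Incubation ran 48 or 72 hr at 37 degree Celsius. CellTiter-Glo was added and luminescence imaged after 10 min at room temperature.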
FLuc SDR no ATP: Firefly luciferase (FLuc-C-HiBiT) SDR gain of signal screen - without ATP | shares compounds with FLuc inh-1 | Purified FLuc-C-HiBiT, Nano-Glo HiBiT luminescence, no ATP | Potency, µM (highest dose often 32.7 µM), for inactives: at the top dose activation (signal gain), actives largely listed as activators | 7.8% of 1,300 active; also: potency is read from the fitted curve at half-maximal effect; nearly all actives have a fitted effect of over 55% in size
FLuc SDR ATP: Firefly luciferase (FLuc-C-HiBiT) SDR gain of signal screen - plus ATP; shares compounds with FLuc inh-1; purified FLuc-C-HiBiT + ATP, HiBiT complementation luminescence; Potency, µM (highest dose often 32.7 µM), for inactives: at the top dose activation (gain of signal), hits mostly activators; 8.7% of 1,300 active; AID 1963319, 2024;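 also: signal reports ligand binding via conformational change of the enzyme rather than luciferase catalysis; potency is read from the fitted curve at half-maximal effect; % of control where 0% means no effect; nearly all actives have a fitted effect of over 55% in size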
FLuc inh-2: Firefly luciferase (FLuc-C-HiBiT) enzymatic inhibition screen - Functional assay. 42% of 1,300 active. purified FLuc-C-HiBiT enzyme, luciferin luminescence. shares compounds with FLuc inh-1. Potency, µM (series often up to 32.7 µM), for the others: at the top dose activity change, negative = inhibition, most hits filed as inhibitors; also: potency is read from the fitted curve at half-maximal effect; % is scaled to controls: 0 for no effect and ±100 for the full control effect; nearly all actives have a fitted effect of over 70% in size
Active calls of the source: *; i = inactive; ? = inconclusive; . = no result given; [ ] = dose if it differs, or a comment. Unless noted, calls follow the shape of the dose curve; as a rule, active = well fitted curve in the direction sought with a large enough effect; inconclusive = small, poorly fitted or top-dose-only effect, or another doubt; inactive = no such curve, though single readings can be large; an effect the other way counts as inactive or inconclusive.

SMILES	FLuc inh-1	SNCA viab count	IP6K1 inhibitor	3T3 cytotox	SNCA expr inhib	HEK293 tox	FLuc SDR no ATP	FLuc SDR ATP	FLuc inh-2
CC(C)Oc1ccc(C(=O)Nc2ccc(-c3nc4ccccc4s3)cc2)cc1	.	11%	20	.	102%	.	18%	10%	4%
COc1ccc2[nH]c3c(c2c1)CCNC31CCN(C(=O)c2cnccc2C)CC1	i	5%[12.5 µM]	5	-19%	?	?	.	.	.
O=C(O)c1ccc(-c2nnc3ccc(NC(=O)C4CCC4)cn23)cc1	10µM*	2%	-1	-21%	149%	19%	?	?	?
COCCNC(=O)[C@@H](C)C1CC[C@@]2(C)CC[C@H](NC(=O)COc3ccccc3)[C@@H](C)[C@@H]2[C@H]1O (some centres undefined)	i	6%	7	-18%	-7%	-13%	.	.	.
O=C(c1ccccn1)N1CCC(N2C(=O)C3(CCCCC3)C2c2ccncc2)CC1 (centres undefined)	.	5%	8	-10%	-4%	5%	.	.	.
COC(=O)CNC(=O)C1CCN(c2nccc(Nc3ccccc3Cl)n2)CC1	.	3%[12.5 µM]	7	-20%	7%	-18%	.	.	.
COc1cccc(-c2nc(-c3c(C)noc3C)cc3[nH]c(C)cc23)c1OC	i	-22%[87.6 µM]	0	?	17%[87.6 µM]	?	.	.	.
Cc1nn(-c2ccccc2)c2c1C(C1CC1)N(CC1CN(C(=O)c3ccc(Cl)nc3)C1)C2=O (centres undefined)	.	.	14	?	.	?	.	.	.
Cc1ccc(-c2cc(N3CCCN(C(=O)c4cccn4C)CC3)n[nH]2)cc1C	i	-19%	1	?	-5%	?	.	.	.
O=C(C1CCCN(c2nc(-c3ccccc3)nc3c2CCC3)C1)N1CCCNCC1 (centres undefined)	i	-28%	8	?	-1%	?	.	.	.
COc1ccc(NC(=O)c2ccc3c(c2)NC(C)(COc2ccccc2)CO3)cc1OC (centres undefined)	i	-19%[87.6 µM]	7	?	-20%[87.6 µM]	?	.	.	.
CCn1ccc(C(=O)N2CCC3(CC2)CCC3(O)CC)n1 (centres undefined)	i	-1%	-6	1%	6%	i	.	.	.
COc1cccc(-c2nc(-c3ccc(C(=O)O)cc3)no2)c1	.	.	.	.	.	.	?	0.88µM*	0.79µM*
CC1(C)C[C@H]2C[C@@H](O)[C@H](N3CCN(c4ccc(C(F)(F)F)cn4)CC3)[C@]2(O)CO1	.	5%[23.9 µM]	3	-22%[46.1 µM]	?	?	.	.	.
O=C(NC1CCCN(c2cc(-c3ccc(Cl)cc3)[nH]n2)C1)c1ccc2ncccc2c1 (centres undefined)	1.8µM*	?	0	?	20%	?	10%	8%	5µM*
C=CCN(C)C(=O)[C@@H](C)C1CC[C@@]2(C)Cc3sc(NC(=O)CN(C)C)nc3[C@@H](C)[C@@H]2[C@H]1O (some centres undefined)	13µM*	4%	-3	-27%	100%	-21%	13%	13%	-13%
CC(C)c1cccc(NC(=O)C2CCN(C(=O)c3ncn4c3COC(c3ccccc3)C4)CC2)c1 (centres undefined)	3.5µM*	-1%	-13	4%	58%	?	13%	?	7.9µM*
CC(C)c1noc(-c2nc(-c3ccc4c(c3)OCO4)no2)n1	3.5µM*	1%	-1	-24%	-20%	?	16%	17%	7.9µM*
COc1ccc(-c2noc(-c3nnn4c3COC(c3ccc(F)cc3)C4)n2)cc1F (centres undefined)	i	13%	-23	-20%	15%	?	.	.	.
CC1CCC(NC(=O)c2noc(-c3ccccc3F)n2)CC1 (centres undefined)	8.9µM*	-16%	13	-21%	-16%	-27%	15%	19%	?
COc1ccc(C(=O)NCCC2CCN(C(=O)Nc3cc(F)cc(F)c3)CC2)cc1	6.3µM*	-4%	-8	-30%	46%	?	?	15%	?
O=C1NC2(CCN(C(=O)c3ccc(F)cc3)C2)OCc2ccccc21 (centres undefined)	i	-3%	17	-7%	7%	-6%	.	.	.
O=C(NCCc1ccccc1)C1CCCN1C(=O)c1cccc(-c2cccnc2)c1 (centres undefined)	.	.	-9	?	.	-17%	.	.	.
Cc1cnc(CCNC(=O)COc2ccccc2)n1C1CCC1	i	14%	5	-19%	1%	-12%	.	.	.
NC(CN1CCCC1)C1CCCCC1 (centres undefined)	.	-9%[87.6 µM]	32	3%[174 µM]	15%[87.6 µM]	3%[230 µM]	.	.	.
SMILES	FLuc inh-1	SNCA viab count	IP6K1 inhibitor	3T3 cytotox	SNCA expr inhib	HEK293 tox	FLuc SDR no ATP	FLuc SDR ATP	FLuc inh-2
C1CNCC(c2nc(CCOCC3CC3)no2)C1 (centres undefined)	i	2%	-8	i	7%	?	.	.	.
CN1CCN(c2nc3c(c(=O)[nH]2)CCN(Cc2ccc4[nH]ccc4c2)CC3)CC1	i	0%	2	i	-22%	-5%	.	.	.
COc1ccc(NC(=O)c2cc3ccccc3o2)c(OC)c1	.	7%	5	.	69%	.	19%	14%	?
O=C(c1ccc(C(F)(F)F)cc1)N1CCC(c2nn(Cc3ccccc3)c(=O)[nH]2)CC1	i	-3%	11	?	-8%	-6%	.	.	.
O=C(NCc1ccc2c(c1)OCO2)C1CCCN1Cc1ccc(-c2cncnc2)cc1 (centres undefined)	.	1%	0	?	-12%	?	.	.	.
Cc1ccc(F)cc1-c1ccc(COc2ccc3c(cnn3CCC(=O)O)c2)cc1	22µM*	2%[87.6 µM]	-15	?	?	?	19%[49.3 µM]	12%[49.3 µM]	?
O=C(N1CCC(c2noc(C3CC3)n2)C1)C1(c2ccccc2)CC1 (centres undefined)	i	1%	2	-4%	-8%	7%	.	.	.
CCOC(=O)[C@@H]1[C@@H](O)C(=O)N(C)C12CCN(C(=O)OCC)CC2	.	.	5	-14%	.	?	.	.	.
